Consider 7 molecules from PubChem BioAssay (NCI).

Compounds without any hit were thinned out: in the full panel of roughly 83,000, 20% have a hit.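 Results are percent growth after 48 hours of single-concentration exposure. 100 means growth as in untreated cells, lower positive values show inhibition; negative values down to -100 show cell death.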 A number with no mark means an inactive call. Active and inactive are the calls of the source. How the source made its calls: active means growth percent below 10; inactive means the rest.

Holding throughout (test): NCI-60 one-dose screen, 48 h (100 = growth as untreated, 0 = no growth, -100 = all killed)
One experiment concerns HT29 colon. The note with it: 10 µM unless noted.
For another experiment, the system named is SNB-75 CNS. The settings on record: 10 µM unless noted.
The next experiment has as its system SNB-19 CNS. The note with it: 10 µM unless noted.
The test system of a further experiment is U251 CNS. The settings on record: 10 µM unless noted.
A further experiment relates to PC-3 prostate. The note with it: 10 µM unless noted.
For another experiment, the system named is SK-MEL-5 melanoma. The settings on record: 10 µM unless noted.
A further experiment concerns UACC-62 melanoma. The settings on record: 10 µM unless noted.
In the next experiment the test system is LOX IMVI melanoma. The settings on record: 10 µM unless noted.
The next experiment concerns SK-MEL-28 melanoma. The note with it: 10 µM.
The test system of another experiment is SK-MEL-2 melanoma. The settings on record: 10 µM unless noted.
The next experiment relates to EKVX NSCLC. The settings on record: 10 µM unless noted.
The next experiment relates to SN12C renal. The note with it: 10 µM unless noted.
For a further experiment, the system named is UO-31 renal. The settings on record: 10 µM unless noted.
The test system of a further experiment is TK-10 renal. The note with it: 10 µM unless noted.
In a further experiment the test system is ACHN renal. The settings on record: 10 µM unless noted.
In the next experiment the test system is CAKI-1 renal. The settings on record: 10 µM unless noted.
For the next experiment, the system named is A498 renal. The note with it: 10 µM unless noted.
The next experiment relates to CCRF-CEM leukemia. The settings on record: 10 µM unless noted.
The subject of another experiment is MOLT-4 leukemia. The settings on record: 10 µM unless noted.
For the next experiment, the system named is SR leukemia. The note with it: 10 µM unless noted.

Regarding `Cc1ccc2sc3c(NCCCNCCO)nc4ccccc4c3c(=O)c2c1`, the growth in the experiment on HT29 colon was -65% (active); in the experiment with SNB-75 CNS, 33.3%; in the experiment with SNB-19 CNS, 68.5%; with U251 CNS it was -39.5% (active); with PC-3 prostate, 39.3%; in the experiment on SK-MEL-5 melanoma, 85.6%. Further, the growth in the experiment on UACC-62 melanoma was -25.3% (active); in the experiment with LOX IMVI melanoma it was -27.3% (active); in the experiment with SK-MEL-28 melanoma, 79.8%; with SK-MEL-2 melanoma it was 90.8%; in the experiment with EKVX NSCLC it was 57.3%; in the experiment on SN12C renal it was 72.8%. Besides, the growth with UO-31 renal was 48.6%; with TK-10 renal it was 66.9%; with ACHN renal it was 6.81% (active); in the experiment on CAKI-1 renal it was 56.7%; with A498 renal it was 65.8%; in the experiment with CCRF-CEM leukemia, 10.8%. Also, the growth was -39.3% (active) with MOLT-4 leukemia and 2.94% (active) in the experiment on SR leukemia.
Turning to `O=C(Nc1ccc(N2CCNCC2)cn1)c1[nH]ncc1Nc1ncnc2sccc12`, the growth in the experiment on HT29 colon was 2.95% (active); in the experiment on SNB-75 CNS it was 59.5%; with SNB-19 CNS, 48.7%; in the experiment with U251 CNS, -51.1% (active); with PC-3 prostate, 23.7%; with SK-MEL-5 melanoma, 58.2%. The growth in the experiment on UACC-62 melanoma is 74.7%; in the experiment on LOX IMVI melanoma, -75.1% (active); with SK-MEL-28 melanoma, -81.4% (active); in the experiment on SK-MEL-2 melanoma it was 85.7%; in the experiment on EKVX NSCLC, 65.8%; in the experiment on SN12C renal it was 66.9%. The growth with UO-31 renal was 76.1%; with TK-10 renal, 87.1%; with ACHN renal it was 60.2%; in the experiment with CAKI-1 renal, 54.1%; in the experiment with A498 renal it was 80.7%; in the experiment with MOLT-4 leukemia, 2.22% (active). Also, the growth in the experiment on SR leukemia is -5.97% (active).
`O=C1/C=C/[C@@H](O)[C@@H]2C[C@@H](O)C[C@H]2/C=C/CCCCO1`: the growth in the experiment on HT29 colon was 2.63% (active); in the experiment on SNB-75 CNS, 29.7%; with SNB-19 CNS, 28.7%; in the experiment with U251 CNS, 39.7%; with PC-3 prostate, -17.5% (active); in the experiment with SK-MEL-5 melanoma, -93.1% (active). Also, the growth in the experiment with UACC-62 melanoma is 64.1%; in the experiment with LOX IMVI melanoma, 1.64% (active); in the experiment with SK-MEL-28 melanoma, -8.98% (active); in the experiment with SK-MEL-2 melanoma, 8.85% (active); in the experiment on EKVX NSCLC it was 20.6%; in the experiment on SN12C renal, 45.3%. For the same molecule, the growth is 8.64% (active) in the experiment with UO-31 renal; 32.1% with TK-10 renal; 17.9% with ACHN renal; 18.4% in the experiment with CAKI-1 renal; -25.5% (active) in the experiment with A498 renal; 5.39% (active) in the experiment on MOLT-4 leukemia. Besides, the growth in the experiment on SR leukemia is 14.4%.
In the case of `COc1ccc(C2=Nn3c(NN)nnc3SC2)cc1`, the growth with HT29 colon was 83.8%; with SNB-75 CNS, 92.4%; in the experiment with SNB-19 CNS, 104%; in the experiment on U251 CNS, 99.7%; with PC-3 prostate, 87.6%; with SK-MEL-5 melanoma it was 91.5%. Moreover, the growth in the experiment with UACC-62 melanoma is 104%; with LOX IMVI melanoma it was 99.9%; in the experiment on SK-MEL-28 melanoma it was 110%; in the experiment on SK-MEL-2 melanoma it was 94.4%; in the experiment with EKVX NSCLC it was 118%; in the experiment with SN12C renal it was 101%. The growth in the experiment on UO-31 renal was 84.5%; with TK-10 renal, 97.5%; in the experiment with ACHN renal it was 103%; in the experiment with CAKI-1 renal it was 89.7%; with A498 renal, 84.6%; with CCRF-CEM leukemia, 95.1%. Besides, the growth was 83% with MOLT-4 leukemia and 75.8% in the experiment on SR leukemia.
`O=C(c1nc2ccccc2[nH]1)C1C(c2ccc([N+](=O)[O-])cc2)C2CC3CCCCC3N2[C@@]12C(=O)Nc1cc(Cl)ccc12` (stereo partly drawn): the growth in the experiment with HT29 colon was 18.5%; with SNB-75 CNS, 27.4%; in the experiment on SNB-19 CNS, 27.5%; in the experiment on U251 CNS, 25.5%; in the experiment on PC-3 prostate, 22.3%; in the experiment with SK-MEL-5 melanoma, -57.1% (active). Further, the growth with UACC-62 melanoma is 20.5%; with LOX IMVI melanoma it was 25.1%; in the experiment on SK-MEL-28 melanoma it was 44.9%; in the experiment with SK-MEL-2 melanoma it was 48.3%; in the experiment with EKVX NSCLC, 16.6%; with SN12C renal, 34.1%. Also, the growth with UO-31 renal is 13.1%; in the experiment with TK-10 renal it was 36.7%; in the experiment on ACHN renal it was 18.4%; in the experiment with CAKI-1 renal, 41.5%; with A498 renal, -1.18% (active); in the experiment with CCRF-CEM leukemia, 24.2%. For the same molecule, the results for the growth with MOLT-4 leukemia and in the experiment with SR leukemia were 8.23% (active) and 19.6%, respectively.
On to `O=c1c2cccc(F)c2sc2c(N3CCNCC3)nc3ccccc3c12`, for which the growth in the experiment on HT29 colon was -45.4% (active); with SNB-75 CNS it was 35.3%; in the experiment with SNB-19 CNS it was 46.5%; with U251 CNS, 10.3%; in the experiment with PC-3 prostate, 39.8%; with SK-MEL-5 melanoma it was 56.2%. In addition, the growth in the experiment on UACC-62 melanoma was 54%; in the experiment on LOX IMVI melanoma it was 19.9%; in the experiment on SK-MEL-28 melanoma it was 69.1%; with SK-MEL-2 melanoma, 95%; in the experiment with EKVX NSCLC, 48.2%; with SN12C renal it was 46.5%. Moreover, the growth is 23% in the experiment on UO-31 renal; 53% in the experiment with TK-10 renal; 16% in the experiment on ACHN renal; 39.4% with CAKI-1 renal; 48.5% in the experiment on A498 renal; 13.2% in the experiment on CCRF-CEM leukemia. Besides, the figures for the growth in the experiment on MOLT-4 leukemia and in the experiment with SR leukemia were -18.8% (active) and 3.21% (active), respectively.
For the molecule `COc1cc2nc(-c3cnc(N(C)C)nc3)nc(NC3CCN(Cc4ccccc4)CC3)c2cc1OC`, the growth in the experiment with HT29 colon was -84.4% (active); in the experiment on SNB-75 CNS, -96.7% (active); in the experiment with SNB-19 CNS it was -79.2% (active); in the experiment with U251 CNS, -87.4% (active); in the experiment on PC-3 prostate, -83.2% (active); in the experiment on SK-MEL-5 melanoma, 10.6%. For the same molecule, the growth in the experiment with UACC-62 melanoma is -94.5% (active); in the experiment with LOX IMVI melanoma, -91.9% (active); with SK-MEL-28 melanoma, -78.7% (active); in the experiment with SK-MEL-2 melanoma it was 89.5%; in the experiment with EKVX NSCLC it was -71.2% (active); in the experiment with SN12C renal, -87.2% (active). Also, the growth with UO-31 renal was -81.2% (active); in the experiment with TK-10 renal, -98.6% (active); in the experiment on ACHN renal, -100% (active); with CAKI-1 renal, -90.9% (active); in the experiment on A498 renal it was 43.2%; in the experiment with CCRF-CEM leukemia it was -31.3% (active). Besides, the growth in the experiment with MOLT-4 leukemia was -16.5% (active); in the experiment on SR leukemia it was 4.28% (active).
